# Data: the supplement of paper PMC9177965
# Values joined by “and” are separate entries in the source; they are usually repeats but may differ in a detail not shown here. Equal values may be shown once.
# System: HT29 RNF43 G659fs (RNF43 659mut, CRISPR-edited)
# Experiment: cell viability activity relative to DMSO (negative = inhibition); higher = more viable cells (less growth inhibition)
# Details: 5 µM; 96 h
# Experimental: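 Broad Repurposing Library primary screen at a single dose of 5 uM. HT29 sg-Ctrl and HT29 RNF43 G659fs CRISPR-edited isogenic cells were seeded at 2500 cells/well in 384-well plates in duplicate and treated for 96 h. Viability was read by CellTiter-Glo and reported as % activity relative to DMSO, with MG132 as the positive control (negative = growth inhibition).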
row,Compound,cell viability activity
1,O=C(C[C@H]1NCCC[C@@H]1O)Cn1cnc2cc(Br)c(Cl)cc2c1=O,-91.6%
2,CC[C@@H]1/C=C/C=C/C[C@H](C)[C@H](O)[C@](C)(O)C(=O)[C@H](C)[C@@H](O)[C@H](C)C(=O)[C@H](C)[C@@H](O)[C@H](C)/C=C/C(=O)O[C@H]2[C@@H](C)[C@@H](CC1)O[C@@]1(CC[C@@H](C)[C@@H](C[C@H](C)O)O1)[C@@H]2C,-38.4%
3,COC(=O)NC(=S)Nc1ccccc1NC(=S)NC(=O)OC,-31.4%
4,Oc1cc(Cl)ccc1Oc1ccc(Cl)cc1Cl,-89.3%
5,CC(C)[C@]12O[C@H]1[C@@H]1O[C@]13[C@]1(O[C@H]1C[C@H]1C4=C(CC[C@@]13C)C(=O)OC4)[C@@H]2O,-90.2% and -88.7%
6,C[C@@H]1O[C@@H](O[C@H]2C[C@@H](O)[C@]3(CO)[C@H]4[C@H](O)C[C@]5(C)[C@@H](C6=CC(=O)OC6)CC[C@]5(O)[C@@H]4CC[C@]3(O)C2)[C@H](O)[C@H](O)[C@H]1O,-90.4% and -90%
7,C[C@]12CC[C@H]3[C@@H](CC[C@]4(O)C[C@@H](O)CC[C@]34C=O)[C@@]1(O)CC[C@@H]2C1=CC(=O)OC1,-81.8%
8,NC(=O)c1cn([C@@H]2O[C@H](CO)[C@@H](O)[C@H]2O)c2ncnc(N)c12,-95.1%
9,C=C(C)[C@H]1Cc2c(ccc3c2O[C@@H]2COc4cc(OC)c(OC)cc4[C@@H]2C3=O)O1,-61.5%
10,C[C@]12CC[C@H](O)C[C@H]1CC[C@@H]1[C@@H]2C[C@@H](O)[C@]2(C)[C@@H](C3=CC(=O)OC3)CC[C@]12O,-78.8%
11,C[C@]12O[C@H](C[C@]1(O)CO)n1c3ccccc3c3c4c(c5c6ccccc6n2c5c31)CNC4=O,-88.5%
12,CN1CCN(c2cccc3[nH]c(=O)oc23)CC1,-64.6%
13,C[C@H]1CCC/C=C/[C@@H]2C[C@H](O)C[C@H]2[C@H](O)/C=C/C(=O)O1,-99.3% and -97.5%
14,COc1cccc2c1C(=O)c1c(O)c3c(c(O)c1C2=O)C[C@@](O)(C(=O)CO)C[C@@H]3O[C@H]1C[C@H](N2CCO[C@H](OC)C2)[C@H](O)[C@H](C)O1,-96.6%
15,COc1cc2c(c(OC)c1OC)-c1ccc(OC)c(=O)cc1[C@@H](NC(C)=O)CC2,-55.9% and -56.4%
16,C[C@]12CC[C@H](O)C[C@H]1CC[C@@H]1[C@@H]2CC[C@]2(C)[C@@H](C3=CC(=O)OC3)CC[C@]12O,-87.2%
17,COC(=O)C[C@](O)(CCC(C)(C)O)C(=O)O[C@@H]1C(OC)=C[C@]23CCCN2CCc2cc4c(cc2[C@H]13)OCO4,-89.5%
18,C/C(=C\c1csc(C)n1)[C@@H]1C[C@@H]2O[C@@H]2CCC[C@H](C)[C@H](O)[C@@H](C)C(=O)C(C)(C)[C@@H](O)CC(=O)O1,-69%
19,COc1cc([C@@H]2c3cc4c(cc3[C@H](O)[C@H]3COC(=O)[C@H]23)OCO4)cc(OC)c1OC,-59.9%
20,Cc1sc2c(c1C)C(c1ccc(Cl)cc1)=N[C@@H](CC(=O)OC(C)(C)C)c1nnc(C)n1-2,-60.2%

row,Compound,cell viability activity
1,CCN(CC)CCO[C@H]1CC[C@@]2(C)C(=CC[C@@H]3[C@@H]2CC[C@]2(C)C(=O)CC[C@@H]32)C1,-67.5%
2,Cn1c(COP(=O)(NCCBr)NCCBr)cnc1[N+](=O)[O-],-53.2%
3,Oc1cccc2cccnc12,-48.9%
4,N#Cc1cn([C@@H]2O[C@H](CO)[C@@H](O)[C@H]2O)c2ncnc(N)c12,-94.2%
5,CO[C@H]1C[C@H](O[C@H]2CC[C@@]3(C)[C@H](CC[C@@H]4[C@@H]3CC[C@]3(C)[C@@H](C5=CC(=O)OC5)[C@@H](OC(C)=O)C[C@]43O)C2)O[C@@H](C)[C@@H]1O,-84.3%
6,COc1ccc(CCN2CCC(Nc3nc4ccccc4n3Cc3ccc(F)cc3)CC2)cc1,-23.2%
7,Cc1sc2c(c1C)C(c1ccc(Cl)cc1)=N[C@@H](CC(=O)Nc1ccc(O)cc1)c1nnc(C)n1-2,-56.2%
8,c1ccc2c(c1)[I+]c1ccccc1-2,-61.9%
9,CC(=O)O[C@H]1C[C@H](O[C@H]2[C@@H](O)C[C@H](O[C@H]3[C@@H](O)C[C@H](O[C@H]4CC[C@@]5(C)[C@H](CC[C@@H]6[C@@H]5C[C@@H](O)[C@]5(C)[C@@H](C7=CC(=O)OC7)CC[C@]65O)C4)O[C@@H]3C)O[C@@H]2C)O[C@H](C)[C@H]1O[C@@H]1O[C@H](CO)[C@@H](O)[C@H](O)[C@H]1O,-89.7%
10,CCCCCCCCCCCCCCCC[n+]1ccccc1,-92.7%
11,COc1cc2cc(c1Cl)N(C)C(=O)C[C@H](OC(=O)C(C)C)[C@]1(C)O[C@@H]1[C@H](C)[C@@H]1C[C@@](O)(NC(=O)O1)[C@H](OC)/C=C/C=C(\C)C2,-66.8%
12,CC[C@@H](C(=O)[C@@H](C)[C@@H](O)[C@H](C)[C@@H]1O[C@@H]([C@@H](CC)C(=O)O)CC[C@@H]1C)[C@H]1O[C@]2(C=C[C@@H](O)[C@]3(CC[C@@](C)([C@H]4CC[C@](O)(CC)[C@H](C)O4)O3)O2)[C@H](C)C[C@@H]1C,-79.3%
13,CC(=O)O[C@@]12CO[C@@H]1C[C@H](O)[C@@]1(C)C(=O)[C@H](O)C3=C(C)[C@@H](O)C[C@@](O)([C@@H](OC(=O)c4ccccc4)[C@H]21)C3(C)C,-37.1%
14,CC(C)(C)c1cc(C=C(C#N)C#N)cc(C(C)(C)C)c1O,-79.1%
15,N#CC(C#N)=NNc1cccc(Cl)c1,-83.3%
16,C[C@@H]1O[C@@H](O[C@@H]2C=C3CC[C@@H]4[C@H](CC[C@]5(C)[C@@H](c6ccc(=O)oc6)CC[C@]45O)[C@@]3(C)CC2)[C@H](O)[C@H](O)[C@H]1O,-81.8%
17,CC1CC(C)C(=O)C(C(O)CC2CC(=O)NC(=O)C2)C1 (stereo not given),-82.5%
18,O=[N+]([O-])C=Cc1ccc2c(c1)OCO2,-25.8%
19,CCNC(=O)C[C@@H]1N=C(c2ccc(Cl)cc2)c2cc(OC)ccc2-n2c(C)nnc21,-56.9%
20,CC[C@H]1CN2CCc3cc(OC)c(OC)cc3[C@@H]2C[C@@H]1C[C@H]1NCCc2cc(OC)c(OC)cc21,-93.8% and -97.5%
